Test results: PubChem BioAssay AID624298 (National Center for Advancing Translational Sciences (NCATS), 2012)
Records with an inconclusive call do not appear. Calls of active or inactive are those of the source. The call rests on the fitted dose curve; in most records, active means well fitted activation curve with a large enough effect; inconclusive means small, poorly fitted or top-dose-only effect; inactive means no such curve, though single readings can be large or run the other way.

assay: Activators of T cell receptors: Hit Validation; conditions: primary human leukocytes, cytokine release by HTRF, 48 h, TCR-stimulated with anti-CD3 beads; series mostly up to 46.1 µM
Outline: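 Readout is IL-2 secretion by HTRF, measured after 48 hr in which primary human leukocytes received compound together with a-CD3 beads as the only TCR stimulus.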
Potency means the concentration at half of the fitted maximal effect.

Potency, inactive:
O=C(Cn1ncc(Cl)c(Cl)c1=O)NCC1CCCCC1
COc1ccccc1N1CCN(CCCC(=O)c2ccc(F)cc2)CC1
O=C(Cc1cccs1)Nc1ccc(F)c(S(=O)(=O)N2CCOCC2)c1
CCOc1ccc(C(=O)N(CN2CCCC2=O)c2cccc(Cl)c2)cc1
COc1cc(OC)cc(C(=O)Nc2ccc(S(=O)(=O)N3CCOCC3)cc2)c1
COc1ccc(N(C)S(=O)(=O)c2cccc(C(=O)N3CCN(Cc4ccc5c(c4)OCO5)CC3)c2)cc1
COc1cc(NC(=O)CN2CCN(S(=O)(=O)/C=C/c3ccccc3)CC2)cc(OC)c1OC
Cc1ccc(C(=O)NNC(=O)COC(=O)COc2ccccc2C#N)cc1
CC1CCN(CCNC(=O)C2CCN(S(=O)(=O)c3cccc4nsnc34)CC2)CC1
C=CCNC(=S)Nc1ccc2nsnc2c1
Cc1cc(C)c(-c2csc(NC(=O)C3=NN(c4ccccc4)C(=O)CC3)n2)c(C)c1
CCOc1ccc(/C=N/NC(=O)c2ccc(O)cc2)cc1CN1CC2CC(C1)c1cccc(=O)n1C2 (stereo not given)
O=C(O)c1ccc(NC(=O)C(c2ccccc2)c2ccccc2)cc1
CN(C)c1cccc(C(=O)N(Cc2ccccc2)Cc2ccccc2)c1
COc1cc(/C=C/C(=O)OCc2csc(CC(=O)Nc3ccc(C)cc3)n2)ccc1OCC#N
O=C(Nc1nnc(-c2ccccc2)s1)c1cccc(S(=O)(=O)N2CCOCC2)c1
Nn1c(SCc2ccccc2F)nnc1-c1ccccn1
CSCc1c(C(=O)OCC(=O)NC2CCCCC2)oc2ccccc12
CCOc1cc(/C=N/NC(=S)Nc2ccccc2C(F)(F)F)ccc1OCC(=O)N1CCOCC1
Cc1cc(NC(=O)CN2C(=O)NC(CC(C)C)C2=O)ccc1Br (stereo not given)
CCC(=O)N1CCN(c2ccc(NC(=O)c3ccc([N+](=O)[O-])o3)cc2)CC1
O=C(NCCCNCc1ccccc1)/C(=N\O)c1ccccc1
COc1cccc(-n2c(SCC(=O)NC3CCS(=O)(=O)C3)nc3ccccc3c2=O)c1 (stereo not given)
COc1cc(C(=O)Nc2ccn(C)n2)ccc1OC(F)F
OC1CCCC1
CC1(C)Cc2cccc(OCC(=O)NCc3ccc(F)cc3)c2O1
CN(CC(=O)NCC(=O)Nc1ccc(F)cc1)C1CCS(=O)(=O)C1 (stereo not given)
COc1ccc(-n2c(=O)[nH]cc(C(=O)Nc3ccc4c(c3)OCO4)c2=O)cc1OC

Potency, active:
CCN(CC)c1ccc2nc3ccccc3[n+](CC)c2c1 4990 nM
CN(C)c1ccc(C=c2c3ccccc3n3c2c2ccccc2[n+]3C)cc1 560 nM
